The sequences below were run against HOXC9 (Homo sapiens, UniProt P31274 178-260, R193K) (assay: PBM; 200 nM protein, PBS). Conditions: dsDNA, one strand shown.
HOXC9, sequence (P31274 178-260 R193K): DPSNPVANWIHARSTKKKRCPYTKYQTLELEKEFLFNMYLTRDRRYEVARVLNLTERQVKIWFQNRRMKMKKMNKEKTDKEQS
With CGGGAGCC the binding signal was 9.62 upbm affinity estimate (log intensity, higher = more binding, comparable within an allelic series).
With ATATTGCA the binding signal was 11.3 upbm affinity estimate (log intensity, higher = more binding, comparable within an allelic series).
In the case of GGGCACGA, the binding signal is reported as 9.76 upbm affinity estimate (log intensity, higher = more binding, comparable within an allelic series).
With GAGATAAA the binding signal was 11.1 upbm affinity estimate (log intensity, higher = more binding, comparable within an allelic series).
For GCCCCAGC, the binding signal was 9.62 upbm affinity estimate (log intensity, higher = more binding, comparable within an allelic series).
ACTAAATA was tested, and the binding signal was 11.6 upbm affinity estimate (log intensity, higher = more binding, comparable within an allelic series).
In the case of CTGGACGC, the binding signal is reported as 9.69 upbm affinity estimate (log intensity, higher = more binding, comparable within an allelic series).
ATCTTTAA was tested, and the binding signal was 11.4 upbm affinity estimate (log intensity, higher = more binding, comparable within an allelic series).
For CGCATTTA, the binding signal was 11.2 upbm affinity estimate (log intensity, higher = more binding, comparable within an allelic series).
For AGCCCGGC, the binding signal was 9.64 upbm affinity estimate (log intensity, higher = more binding, comparable within an allelic series).
In the case of CTGTTATA, the binding signal is reported as 11.5 upbm affinity estimate (log intensity, higher = more binding, comparable within an allelic series).
In the case of ATGAACTA, the binding signal is reported as 10.9 upbm affinity estimate (log intensity, higher = more binding, comparable within an allelic series).
AGTATAAC was tested, and the binding signal was 11 upbm affinity estimate (log intensity, higher = more binding, comparable within an allelic series).
In the case of CGGTCCAG, the binding signal is reported as 9.64 upbm affinity estimate (log intensity, higher = more binding, comparable within an allelic series).
CGTAAAGA was tested, and the binding signal was 11.2 upbm affinity estimate (log intensity, higher = more binding, comparable within an allelic series).
ATTTAACA was tested, and the binding signal was 11.6 upbm affinity estimate (log intensity, higher = more binding, comparable within an allelic series).
For ATTATCGG, the binding signal was 11.4 upbm affinity estimate (log intensity, higher = more binding, comparable within an allelic series).
For CCCCAGGG, the binding signal was 9.59 upbm affinity estimate (log intensity, higher = more binding, comparable within an allelic series).
With TAAGAATA the binding signal was 10.9 upbm affinity estimate (log intensity, higher = more binding, comparable within an allelic series).
For CATTTAGA, the binding signal was 11.3 upbm affinity estimate (log intensity, higher = more binding, comparable within an allelic series).
In the case of TAAAGTGA, the binding signal is reported as 11.4 upbm affinity estimate (log intensity, higher = more binding, comparable within an allelic series).
With CGTTAAAG the binding signal was 11.3 upbm affinity estimate (log intensity, higher = more binding, comparable within an allelic series).
With AGTATTAT the binding signal was 11.6 upbm affinity estimate (log intensity, higher = more binding, comparable within an allelic series).
ATTGTATG was tested, and the binding signal was 11.1 upbm affinity estimate (log intensity, higher = more binding, comparable within an allelic series).
With AGGACGTG the binding signal was 9.75 upbm affinity estimate (log intensity, higher = more binding, comparable within an allelic series).
For CACCATTA, the binding signal was 11.8 upbm affinity estimate (log intensity, higher = more binding, comparable within an allelic series).
In the case of AGCCGACC, the binding signal is reported as 9.61 upbm affinity estimate (log intensity, higher = more binding, comparable within an allelic series).
For TTATACAA, the binding signal was 11.2 upbm affinity estimate (log intensity, higher = more binding, comparable within an allelic series).
AGGGACCC was tested, and the binding signal was 9.63 upbm affinity estimate (log intensity, higher = more binding, comparable within an allelic series).
For AGACCAGG, the binding signal was 9.61 upbm affinity estimate (log intensity, higher = more binding, comparable within an allelic series).
In the case of AGGCTCCC, the binding signal is reported as 9.51 upbm affinity estimate (log intensity, higher = more binding, comparable within an allelic series).
In the case of TTCATAAA, the binding signal is reported as 11.7 upbm affinity estimate (log intensity, higher = more binding, comparable within an allelic series).
GGGGGGCA was tested, and the binding signal was 9.49 upbm affinity estimate (log intensity, higher = more binding, comparable within an allelic series).
For CGGTGCCA, the binding signal was 9.49 upbm affinity estimate (log intensity, higher = more binding, comparable within an allelic series).
With GGGCCCCC the binding signal was 9.51 upbm affinity estimate (log intensity, higher = more binding, comparable within an allelic series).
In the case of ATCTACTA, the binding signal is reported as 10.8 upbm affinity estimate (log intensity, higher = more binding, comparable within an allelic series).
In the case of ATATGAAA, the binding signal is reported as 11.4 upbm affinity estimate (log intensity, higher = more binding, comparable within an allelic series).
In the case of CCTAGACG, the binding signal is reported as 9.81 upbm affinity estimate (log intensity, higher = more binding, comparable within an allelic series).
CCTCCAGG was tested, and the binding signal was 9.34 upbm affinity estimate (log intensity, higher = more binding, comparable within an allelic series).
With CCGTTATA the binding signal was 11.2 upbm affinity estimate (log intensity, higher = more binding, comparable within an allelic series).
